This is an account of results in PubChem BioAssay AID1347088 (National Center for Advancing Translational Sciences (NCATS), 2019).

Results filed as inconclusive are left out. Values without a mark were called inactive. Active and inactive are the calls of the source. The call rests on the fitted dose curve.

A short description of the experiment: qHTS for Inhibitors of the Functional Ribonucleoprotein Complex (vRNP) of Lymphocytic Choriomeningitis Arenaviruses (LCMV): Viability assay - Alamar blue signal for LCMV Confirmatory Screen. As to conditions: LCMV vRNP confirmatory screen cells; series mostly up to 53.9 µM; viability change, negative = toxic: at the top concentration. (qHTS replaces the single test concentration by a dilution series.)
As to `CCCCCN=C(N)N/N=C/c1c[nH]c2ccc(OC)cc12`, the Potency was 9.68 µM (active).
Consider `Cc1cc2c(C(C)C)c(O)c(O)c(C=O)c2c(O)c1-c1c(C)cc2c(C(C)C)c(O)c(O)c(C=O)c2c1O`, for which the Potency is 27.3 µM (active).
With `O=c1[nH]c2ccccc2n1C1CCN(CCCC(c2ccc(F)cc2)c2ccc(F)cc2)CC1`, the “viability change, negative = toxic” value was 6.55%.
Turning to `CCC(c1ccc(O)cc1)C(CC)c1ccc(O)cc1` (stereo not drawn), the “viability change, negative = toxic” value was 23.8%.
`Cc1ccccc1-n1c(Cn2nc(-c3cccc(O)c3)c3c(N)ncnc32)nc2cccc(C)c2c1=O`: the “viability change, negative = toxic” value was -36.2%.
As for `CO/C=C(/C(=O)OC)c1ccccc1Oc1cc(Oc2ccccc2C#N)ncn1`, the Potency was 49.8 µM (active).
For the compound `CCCCC/C(C=O)=C\c1ccccc1`, the “viability change, negative = toxic” value was -17.8%.
As to `CC12C(=O)OC(=O)C1(C)C1CCC2O1` (stereo not drawn), the Potency is 8.63 µM (active).
Same read-out and setting: the result for `O=C1Cc2cc(CCN3CCN(c4nsc5ccccc45)CC3)c(Cl)cc2N1` reads “inactive”.
Regarding `Cc1cccc(-c2[nH]c(C(C)(C)C)nc2-c2ccc3c(c2)OCO3)n1`, the Potency was 4.32 µM (active).
As to `O=C(Nc1ccc(Cl)c(Cl)c1)C1CC1`, the “viability change, negative = toxic” value is 10.2%.
Turning to `CCn1c(-c2nonc2N)nc2cnc(Oc3cccc(NC(=O)c4ccc(OCCN5CCOCC5)cc4)c3)cc21`, the Potency was 24.3 µM (active).
Turning to `COc1ccc(Cc2nccc3cc(OC)c(OC)cc23)cc1OC`, the Potency result is “inactive”.
